Hit rate of the full screen: of about 2,300 compounds, fewer than 10 were called active. These entries were drawn from the full list. Unmarked numbers belong to inactive results.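 Rule for the calls: active = yellow fluorescent protein signal ratio exceeding the buffer control mean by over 5 SD of those controls; inactive = the rest.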

The test can be described thus: nonspecific effects on YFP-HEK293 ionomycin response – cell-based, parental YFP-HEK293, YFP quench, counter-screen for TMEM16A inhibitor project (AID 652233).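 Note: ratio is mean of duplicate wells from kinetic YFP trace.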 The note with it: parental YFP-HEK293, iodide YFP quench, at 10 µM. Background: The purpose of a counterscreen is to sort out artefacts and off-target activity.
Regarding `CCC(=O)Nc1ccc2nc(C)n(Cc3ccccc3Cl)c(=O)c2c1`, the YFP ratio F(max-min)/F0 was -1.04.

For the compound `Cc1cccc(N=Nc2c(O)[nH]c3ccc(F)cc23)c1`, the YFP ratio F(max-min)/F0 was -0.957.

As to `COc1cccc(CNS(=O)(=O)c2ccc3c(c2)CC(C)N3C(=O)C2CCC2)c1` (stereo unspecified), the YFP ratio F(max-min)/F0 is -1.01.

For the compound `C=CCn1c(SCC(=O)Nc2nc3ccccc3s2)nnc1-c1ccccc1O`, the YFP ratio F(max-min)/F0 is -1.05.

Consider `Fc1ccc(CSc2nnc(-c3cc4c(s3)-c3ccccc3CC4)o2)cc1`, for which the YFP ratio F(max-min)/F0 is -0.984.

Take `O=C(CSCc1ccc(Cl)cc1)N1CCN(Cc2ccc3c(c2)OCO3)CC1`: the YFP ratio F(max-min)/F0 is -1.19.

As for `CSc1cccc(NC(=S)N(C(C)C)C(C)c2ccccn2)c1` (stereo unspecified), the YFP ratio F(max-min)/F0 is -0.907.

Consider `CCCCn1ccnc1C(=O)c1cccc(S(=O)(=O)N2c3ccccc3CC2C)c1` (stereo unspecified), for which the YFP ratio F(max-min)/F0 is -1.39.

With `O=C(Nc1ccccc1)c1ccccc1NC(=O)C(F)(F)F`, the YFP ratio F(max-min)/F0 is -0.833.

As for `Cn1c(CN2CCOCC2)nc2cc(NC(=O)c3ccc(Cl)cc3)ccc21`, the YFP ratio F(max-min)/F0 was -0.87.

With `Cc1ccc(C(=O)O)cc1-c1ccc(/C=C2\SC(=O)N(CC(=O)Nc3ccc4c(c3)OCO4)C2=O)o1`, the YFP ratio F(max-min)/F0 was -1.05.

In the case of `CCc1cc2c(N3CCN(c4nnc(CC)s4)CC3)ncnc2s1`, the YFP ratio F(max-min)/F0 is -1.01.

Regarding `Cc1ccc(-c2csc(-c3c[nH]c4ccccc34)n2)cc1`, the YFP ratio F(max-min)/F0 was -0.919.

For the compound `CN(Cc1cccnc1)C(=O)c1cc(COc2ccc3ncccc3c2)on1`, the YFP ratio F(max-min)/F0 was -0.909.

For the compound `CCOC(=O)C1CCN(c2ncnc3c2oc2ccc(Br)cc23)CC1`, the YFP ratio F(max-min)/F0 was -1.19.

Take `O=C1NC(=O)C2C1C(c1ccc([N+](=O)[O-])cc1)=NN2Cc1ccccc1` (stereo unspecified): the YFP ratio F(max-min)/F0 was -1.22.

`Cc1ccc2c(c1)N(CC(=O)N1CCCc3ccccc31)C(=O)C(C)O2` (stereo unspecified): the YFP ratio F(max-min)/F0 is -1.08.

Turning to `O=S1(=O)CCN(Cc2ccccc2Cl)CC1`, the YFP ratio F(max-min)/F0 was -0.979.

For the compound `N#Cc1nc(N)nc(N(c2ccccc2)c2ccccc2)n1`, the YFP ratio F(max-min)/F0 is -1.24.

`CCCOc1ccc(Cc2c(Cl)nc(SC)nc2NC)cc1`: the YFP ratio F(max-min)/F0 is -1.09.

Turning to `Cc1ccc(NC(=O)CN(C)CC(=O)Nc2cccc(F)c2)cc1[N+](=O)[O-]`, the YFP ratio F(max-min)/F0 was -0.913.

In the case of `CCN(CC)S(=O)(=O)c1ccc(N(C)Cc2ccc(C(F)(F)F)cc2)nc1`, the YFP ratio F(max-min)/F0 is -1.04.

On to `CC1CCN(C(=O)c2ccc(CSc3ccc(Cl)cc3)cc2)CC1`, for which the YFP ratio F(max-min)/F0 is -0.991.

For `COc1ccc(-n2c(C)cc(C(=O)CSc3nnc(-c4cccs4)o3)c2C)cc1`, the YFP ratio F(max-min)/F0 is -1.16.

Take `CCn1nccc1C(=O)Nc1ccc(S(=O)(=O)NC23CC4CC(CC(C4)C2)C3)cc1`: the YFP ratio F(max-min)/F0 is -1.03.

For the compound `O=C(CN1CCN(C(=S)NC2CCCC2)CC1)Nc1ccc(Oc2ccccc2)cc1`, the YFP ratio F(max-min)/F0 is -1.09.

On to `Cc1ccc(N)cc1-n1c(C)ccc1C`, for which the YFP ratio F(max-min)/F0 was -1.02.

With `CN(C)c1cc[n+](Cc2ccccc2)cc1`, the YFP ratio F(max-min)/F0 was -1.12.

For `Cn1c(CCN2CCCCCC2)nc2cc(NC(=O)Nc3ccccc3)ccc21`, the YFP ratio F(max-min)/F0 is -1.1.

Consider `COc1cc(CC(=O)Nc2nc(-c3ccc(F)c(F)c3)cs2)cc(OC)c1OC`, for which the YFP ratio F(max-min)/F0 was -1.01.

On to `S=C(NCC1CCCO1)N1CCN(c2ccc(Cl)c(Cl)c2)CC1` (stereo unspecified), for which the YFP ratio F(max-min)/F0 was -0.789.

For `O=c1cc(C(F)(F)F)[nH]c(=O)n1C1CCCCC1`, the YFP ratio F(max-min)/F0 is -1.23.

With `CCCc1cc(=S)n2c([nH]c3ccccc32)c1C#N`, the YFP ratio F(max-min)/F0 is -0.888.

For the compound `Cc1ccc(NC(=O)C(C)c2cccc(C(=O)c3ccccc3)c2)cc1` (stereo unspecified), the YFP ratio F(max-min)/F0 is -1.26.

Regarding `Cc1nc(CNS(=O)(=O)c2ccc(Oc3ccccc3)cc2)cs1`, the YFP ratio F(max-min)/F0 was -1.1.

In the case of `C=CCSc1nsc(NC(=O)Nc2cccc(C(C)=O)c2)n1`, the YFP ratio F(max-min)/F0 is -1.12.

For `O=C(O)c1ccc(NC(=O)C2CCCCC2)cc1`, the YFP ratio F(max-min)/F0 is -1.22.

For the compound `Fc1ccc2[nH]c3c(N4CCSCC4)ncnc3c2c1`, the YFP ratio F(max-min)/F0 was -1.05.

As to `CCCC(=O)Nc1ccccc1N1CCN(C(=O)c2ccccc2)CC1`, the YFP ratio F(max-min)/F0 was -1.02.

On to `COc1ccc(-c2nc(CCNC(=O)c3ccc(Br)o3)cs2)cc1`, for which the YFP ratio F(max-min)/F0 was -1.06.

In the case of `COc1ccc(NC(=O)C2=CC(c3ccc(OC)c(OC)c3)=NS(=O)(=O)N2C)cc1`, the YFP ratio F(max-min)/F0 is -1.13.

As for `Cc1[nH]n(-c2cccc(Cl)c2)c(=O)c1-c1ccc(Cl)cc1`, the YFP ratio F(max-min)/F0 is -0.864.

As for `CCOC(=O)C1=C(CN2CCc3ccccc32)NC(=O)NC1c1cccc([N+](=O)[O-])c1` (stereo unspecified), the YFP ratio F(max-min)/F0 was -1.14.

With `Cc1ccc(C)c(N2CCN(C(=O)CCCCn3c(=O)[nH]c4ccccc4c3=O)CC2)c1`, the YFP ratio F(max-min)/F0 is -1.

Turning to `CSc1nnc2c(n1)OC(c1ccsc1)N(C(C)=O)c1ccccc1-2` (stereo unspecified), the YFP ratio F(max-min)/F0 is -1.24.

With `CC(=O)c1cc(CN2CCC(C(=O)Nc3cccc(-c4cscn4)c3)CC2)cs1`, the YFP ratio F(max-min)/F0 was -0.907.

As for `Cc1cccc(-n2c(SCC(N)=O)nc3c(c2=O)C2(CCCCC2)Cc2ccccc2-3)c1`, the YFP ratio F(max-min)/F0 was -0.969.

Consider `COc1ccc(C(=O)NC2CCCc3c2cnn3-c2cccc(C)c2C)c(OC)n1` (stereo unspecified), for which the YFP ratio F(max-min)/F0 was -0.94.

For the compound `CCOC(=O)C(Sc1ncc(C#N)c(N)n1)C(C)C` (stereo unspecified), the YFP ratio F(max-min)/F0 is -1.02.

Regarding `O=C(NCCc1ccc2c(c1)OCCO2)c1cc2ccccc2o1`, the YFP ratio F(max-min)/F0 is -0.931.

For the compound `COc1ccc(Cl)cc1NC(=O)CCS(=O)(=O)c1cc2c(cc1C)NC(=O)CO2`, the YFP ratio F(max-min)/F0 is -0.855.
